From PubChem BioAssay AID1645854 (Buhrlage Lab, Dana-Farber Cancer Institute and Novartis …, 2021)
Hit rate of the full screen: of about 47,000 compounds, about 140 (0.3%) were called active. Rule as the data show it: active = inhibition above about 30%; inactive = the rest. Only a selection was taken, and actives are over-represented in it overall.

target: Ubiquitin carboxyl-terminal hydrolase 7 (Homo sapiens) (UniProt Q93009); experiment: inhibitors of human USP7 deubiquitinase (AID 1645854); settings: purified USP7, Ub-rhodamine cleavage fluorescence; at 20 µM; hits give high values
Sequence (Q93009 whole entry, looked up): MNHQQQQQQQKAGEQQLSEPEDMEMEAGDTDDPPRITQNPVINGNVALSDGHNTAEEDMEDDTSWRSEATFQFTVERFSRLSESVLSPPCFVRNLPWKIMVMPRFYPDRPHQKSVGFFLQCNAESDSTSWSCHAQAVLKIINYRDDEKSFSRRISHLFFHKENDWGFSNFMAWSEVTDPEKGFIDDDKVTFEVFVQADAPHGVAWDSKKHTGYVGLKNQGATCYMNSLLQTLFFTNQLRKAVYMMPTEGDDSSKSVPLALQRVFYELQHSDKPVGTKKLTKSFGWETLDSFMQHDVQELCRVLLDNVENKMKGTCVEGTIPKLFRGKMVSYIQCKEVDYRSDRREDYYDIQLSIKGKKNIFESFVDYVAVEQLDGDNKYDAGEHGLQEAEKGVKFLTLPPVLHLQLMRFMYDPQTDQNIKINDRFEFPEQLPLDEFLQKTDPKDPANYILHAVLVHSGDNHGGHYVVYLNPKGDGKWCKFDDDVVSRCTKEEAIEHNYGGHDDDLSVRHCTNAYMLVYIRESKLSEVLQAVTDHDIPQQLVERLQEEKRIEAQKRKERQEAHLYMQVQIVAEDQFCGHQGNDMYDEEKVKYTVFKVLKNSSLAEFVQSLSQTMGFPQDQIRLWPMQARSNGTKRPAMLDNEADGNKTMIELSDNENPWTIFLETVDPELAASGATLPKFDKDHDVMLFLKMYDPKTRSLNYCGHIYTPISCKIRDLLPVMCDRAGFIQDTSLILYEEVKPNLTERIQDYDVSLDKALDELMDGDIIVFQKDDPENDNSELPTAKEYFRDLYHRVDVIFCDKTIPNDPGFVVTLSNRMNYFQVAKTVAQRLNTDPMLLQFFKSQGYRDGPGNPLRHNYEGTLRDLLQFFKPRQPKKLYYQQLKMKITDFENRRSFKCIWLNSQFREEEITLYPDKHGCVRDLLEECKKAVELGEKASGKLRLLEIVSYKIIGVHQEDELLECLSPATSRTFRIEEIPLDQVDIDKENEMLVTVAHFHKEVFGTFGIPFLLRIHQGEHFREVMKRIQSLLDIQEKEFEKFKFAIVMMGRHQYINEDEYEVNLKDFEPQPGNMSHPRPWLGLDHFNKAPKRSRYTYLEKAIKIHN

inhibition, active:
O=C(Cc1ccccc1)Nc1ccc(-c2nc3cnccc3o2)c(O)c1 31.5%
Cc1c(-c2nn3c(-c4ccco4)nnc3s2)cccc1[N+](=O)[O-] 35%

inhibition, inactive:
O=S(=O)(Cc1noc(-c2ccc(OC(F)(F)F)cc2)n1)c1ccc(F)cc1 -2.05%
NC(=O)c1ccccc1NC(=O)C1CN(c2nc3c(F)cccc3s2)C1 -0.695%
Fc1ccc(-c2nn(-c3cccc(F)c3)c3c2cnc2cc4c(cc23)OCO4)cc1 8.85%
CN(C)CCNC(=O)c1ccc2c(c1)nc1n2CCN(C2CCCCC2)C1=O -3.11%
CN(C(=O)COc1ncnc2c1cnn2-c1ccccc1)C1CCCCC1 1.52%
CC(C)(C)c1cc(-c2ccccc2)nc(-c2ccccc2)c1 1.78%
Cc1ccc(NC(=O)N2CCN3CCCCC3C2)c(C)c1 (stereo unspecified) -0.822%
Cc1cc(O)c2c(C)c(CC(=O)N3CCC[C@H]3C(=O)O)c(=O)oc2c1 0.928%
CCOc1ccc(NC(=O)Cn2c(=O)n(CCC(=O)N3CCc4ccccc4C3)c(=O)c3ccccc32)cc1 3.17%
CCN(c1ccccc1)S(=O)(=O)c1ccc2c(c1)OC(C)CN2C(C)=O (stereo unspecified) -10.2%
O=C(Cc1ccccc1)N1CCN(c2cc(C(F)(F)F)nc3ccccc23)CC1 6.33%
Cc1ccccc1CS(=O)(=O)Cc1ccc(C(=O)Nc2noc3ccccc23)o1 2.52%
Cn1nc(C(=O)N2CCOCC2)c2c1CN(Cc1cccnc1)CC2 -1.02%
Cc1ccc(NS(=O)(=O)c2cc(-c3[nH]ncc3C(=O)N3CCCC3)oc2C)cc1F -40.8%
CC(C)n1ncc2c(C(=O)NCc3ccccc3CN(C)C)cc(C3CC3)nc21 -0.227%
Cc1cccc(CNC(=O)c2ccc3c(c2)NC(=O)C2CCC(=O)N32)c1 (stereo unspecified) 1.1%
O=C(NCc1ccc2c(c1)OCO2)C1(c2ccc(Cl)cc2)CCCC1 -12.3%
Cc1nc(C2CCCN2C(=O)c2cccc3ncccc23)ncc1C(=O)N1CCOCC1 (stereo unspecified) 1.41%
Cc1ccc(-c2nc(Cn3nnc(C(=O)O)c3C)c(C)o2)cc1 1.5%
CC1CCc2c(sc3[nH]c(=O)c(C(=O)Nc4ccc(C(N)=O)cc4)c(O)c23)C1 (stereo unspecified) 2.02%
CC(=O)N1CCCn2c(nc(CNC(=O)c3cnn(C)c3)cc2=O)C1 6.8%
CCCN1CCN(Cc2nc3nc(C)cc(N4CCCC4)n3n2)CC1 0.57%
CCC(=O)NC(=NCCc1c[nH]c2ccc(Cl)cc12)Nc1nc(C)cc(C)n1 6.43%
Cc1ccc(-c2cc(=O)oc(-c3ccc(Br)cc3)n2)cc1 4.33%
COc1ccc(-c2nnc(SCC(=O)c3cc(C)ccc3C)o2)cc1OC 9.96%
CCc1ccccc1NC(=O)COc1nsnc1N1CCOCC1 -0.647%
Cc1nc(Nc2ccccn2)cc(C2CCCN2C(=O)c2cccnc2)n1 (stereo unspecified) -7.09%
O=C(C1CCN(c2cnc3nccnc3c2)CC1)N1CCN(C2CCCCC2)CC1 -29.4%
O=C(Nc1ccc(F)cc1F)c1csc2c1CCCCC2 3.29%
CCc1ccc(-n2nnc(C(=O)Nc3nnc(CC)s3)c2C)cc1 0.00527%
O=C(NCC1CC1)c1ccc2ccc(N3CCN(c4ncccn4)CC3)n2c1 -17.3%
Cc1ccccc1Nc1nccc(C2CCCN(C(=O)C3(c4ccccc4)CC3)C2)n1 (stereo unspecified) -0.199%
Cc1cc2nc(N3CCOCC3)n(CC(=O)Nc3ccccc3F)c(=O)c2n1C -0.476%
CSc1cccc(NC(=O)CC(=O)Nc2ccc3nc4n(c(=O)c3c2)CCCCC4)c1 1.86%
NC(=O)c1c(NC(=O)c2ccccc2Oc2ccccc2)sc2c1CCN(Cc1ccccc1)C2 -143%
Cc1nc2nc(NCc3ccccc3)[nH]n2c(=O)c1CCC(=O)N1CCCCC1C (stereo unspecified) 2.27%
Cc1nn(C)c(Cl)c1C1CCCN1C(=O)c1ccc(C)n(C)c1=O (stereo unspecified) 2.77%
COc1ccc2[nH]c3c(c2c1)CCN1C(=O)CN(CCc2ccccc2)C(=O)C31C (stereo unspecified) 4.73%
CC1(C2CCN(C(=O)NC3CCCCC3)CC2)NC(=O)NC1=O (stereo unspecified) 2.45%
COc1ccccc1CNS(=O)(=O)c1ccc2c(c1)C(=O)N(C)c1ncccc1O2 1.09%
COCCn1cnc2c1c(=O)n(CC(=O)Nc1c(C)cc(C)cc1C)c(=O)n2Cc1ccccc1 0.0199%
COc1ccc(C2C3CCCCC3(O)CCN2C(=O)/C=C/c2cc(OC)c(OC)c(OC)c2)c(OC)c1 (stereo unspecified) 2.72%
O=C(Nc1ccc(-c2nc3cnccc3o2)c(O)c1)c1ccc(-c2ccccc2)cc1 5.05%
Cn1ccc(-c2cc(C(=O)NCCc3ccccn3)c3ccccn23)n1 0.582%
CN(Cc1ccccc1)Cc1cn[nH]c1-c1ccc(Cl)cc1 -24%
O=C(NCc1cccnc1)c1cc(-c2ccncc2)n(-c2ccc(F)cc2)n1 0.279%
COc1c2c(cc3c1C(c1nnnn1-c1ccc(C)cc1C)N(C)CC3)OCO2 (stereo unspecified) 10.7%
O=C(Nc1ccc(F)cc1)c1ccc(CN2CCOCC2)cc1 3.54%
O=C1CC(CNS(=O)(=O)c2cccc(Cl)c2)CN1c1ccccc1 (stereo unspecified) -3.38%
CC(C)CCNC(=O)C(=O)c1cn(CC(=O)N2CCCC2)c2ccccc12 -9.94%
O=C(Nc1cc(C(F)(F)F)ccc1-n1cnc2ccccc21)c1ccc(S(=O)(=O)N2CCCCC2)cc1 12.8%
CN(Cc1ccccn1)C(=O)c1cc(-c2ccn(C)n2)n2ccccc12 -10.8%
COc1ccc(Cn2c(=O)[nH]c3cc(C(=O)N4CCC(C(N)=O)CC4)ccc3c2=O)cc1 -1.91%
Cn1c(CNC(=O)c2ccc(=O)[nH]c2)nc2ccccc21 3.71%
